Measured values from PMC7862700, “An all-to-all approach to the identification of sequence-specific readers for epigenetic DNA modifications on cytosine”.

Tests used:
Assay in all cases: DAPPL (digital affinity profiling via proximity ligation, sequencing); 10 mM Tris-HCl pH 7.5, 50 mM NaCl, 1 mM DTT, 4% glycerol, room temperature, 30 min; GST-TFs on glutathione beads, 16-mer random dsDNA library, 0.1% formaldehyde crosslink after washing; high values mean tight binding
FLI1 = biological target: T1, FLI1 (Homo sapiens, UniProt Q01543 1-452); conditions: protein: recombinant; tags: N-terminal GST; dsDNA, one strand shown
T1 sequence: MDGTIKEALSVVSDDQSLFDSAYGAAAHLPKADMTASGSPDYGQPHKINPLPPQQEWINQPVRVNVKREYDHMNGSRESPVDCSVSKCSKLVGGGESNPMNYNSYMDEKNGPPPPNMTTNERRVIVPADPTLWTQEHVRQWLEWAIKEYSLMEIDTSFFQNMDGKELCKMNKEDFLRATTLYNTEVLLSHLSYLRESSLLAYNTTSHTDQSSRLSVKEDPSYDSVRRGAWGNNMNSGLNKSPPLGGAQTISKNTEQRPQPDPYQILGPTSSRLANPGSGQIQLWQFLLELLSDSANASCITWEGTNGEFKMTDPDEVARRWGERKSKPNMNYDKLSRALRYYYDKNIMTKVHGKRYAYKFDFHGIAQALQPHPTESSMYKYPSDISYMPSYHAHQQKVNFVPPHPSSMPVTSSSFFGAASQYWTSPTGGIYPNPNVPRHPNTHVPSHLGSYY
How it was run: (§1)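 In yeast, human transcription factors were expressed with a GST fusion, then pulled down on glutathione beads and given DNA barcodes. Pooled with a tag-only sample, they were exposed to 200 nmole of a 16-mer random double-stranded DNA library (Tris/NaCl/DTT/glycerol buffer, room temperature, 30 min), washed, crosslinked with 0.1% formaldehyde, proximity-ligated using BsaI/T4 ligase for 1 h at 37 °C, PCR-amplified and read on an Illumina NextSeq500. Each hexamer's frequency of reads for a factor, divided by the matching frequency for the tag-only sample, gives the binding signal.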

GABPA = biological target: T2, GABPA (Homo sapiens, UniProt Q06546 1-454); conditions: protein: recombinant; tags: N-terminal GST; dsDNA, one strand shown
T2 sequence: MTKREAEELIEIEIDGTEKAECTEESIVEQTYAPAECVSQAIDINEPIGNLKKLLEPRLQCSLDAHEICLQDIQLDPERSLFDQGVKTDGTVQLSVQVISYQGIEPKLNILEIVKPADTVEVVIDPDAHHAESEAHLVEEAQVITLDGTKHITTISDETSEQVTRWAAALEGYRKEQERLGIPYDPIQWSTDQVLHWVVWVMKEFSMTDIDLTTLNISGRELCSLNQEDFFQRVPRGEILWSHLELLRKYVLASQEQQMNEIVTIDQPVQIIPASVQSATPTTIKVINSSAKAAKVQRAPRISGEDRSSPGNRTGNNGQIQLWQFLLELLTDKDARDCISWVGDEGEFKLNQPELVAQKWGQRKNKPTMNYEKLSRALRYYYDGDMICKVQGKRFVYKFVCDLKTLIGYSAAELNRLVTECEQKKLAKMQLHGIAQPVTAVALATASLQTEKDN
How it was run: as §1

EHF = biological target: T3, EHF (Homo sapiens, UniProt Q9NZC4 1-300); conditions: protein: recombinant; tags: N-terminal GST; dsDNA, one strand shown
T3 sequence: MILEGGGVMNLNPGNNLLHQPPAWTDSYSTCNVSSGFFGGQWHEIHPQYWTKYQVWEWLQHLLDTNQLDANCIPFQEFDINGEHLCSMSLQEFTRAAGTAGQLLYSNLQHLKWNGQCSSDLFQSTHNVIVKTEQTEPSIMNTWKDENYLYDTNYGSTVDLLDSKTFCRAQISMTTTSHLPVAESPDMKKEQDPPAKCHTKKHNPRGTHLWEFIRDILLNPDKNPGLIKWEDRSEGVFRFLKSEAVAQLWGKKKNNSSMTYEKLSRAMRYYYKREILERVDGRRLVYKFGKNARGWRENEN
How it was run: as §1

ERF = biological target: T4, ERF (Homo sapiens, UniProt P50548 1-548); conditions: protein: recombinant; tags: N-terminal GST; dsDNA, one strand shown
T4 sequence: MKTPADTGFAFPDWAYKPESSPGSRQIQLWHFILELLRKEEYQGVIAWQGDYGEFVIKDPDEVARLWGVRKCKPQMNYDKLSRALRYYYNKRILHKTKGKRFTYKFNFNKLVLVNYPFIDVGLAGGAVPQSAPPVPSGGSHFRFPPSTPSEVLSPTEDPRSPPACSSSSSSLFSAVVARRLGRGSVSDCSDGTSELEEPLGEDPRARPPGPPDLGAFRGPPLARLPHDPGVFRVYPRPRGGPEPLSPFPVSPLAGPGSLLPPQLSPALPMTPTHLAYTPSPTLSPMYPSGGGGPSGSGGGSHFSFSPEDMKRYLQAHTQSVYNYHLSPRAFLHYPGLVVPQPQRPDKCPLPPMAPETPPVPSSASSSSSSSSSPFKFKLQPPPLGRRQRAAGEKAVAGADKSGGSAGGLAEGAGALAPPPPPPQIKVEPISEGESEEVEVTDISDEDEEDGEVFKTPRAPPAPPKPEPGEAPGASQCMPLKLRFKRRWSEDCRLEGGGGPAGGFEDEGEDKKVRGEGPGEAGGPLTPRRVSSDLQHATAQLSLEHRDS
How it was run: as §1

HSF1 = HSF1 (Homo sapiens, UniProt Q00613 1-529); conditions: protein: recombinant; tags: N-terminal GST; chain copies: 3; dsDNA, one strand shown
How it was run: as §1

SPI1 = SPI1 (Homo sapiens, UniProt P17947 1-270); conditions: protein: recombinant; tags: N-terminal GST; dsDNA, one strand shown
How it was run: as §1

ELK4 = biological target: T5, ELK4 (Homo sapiens, UniProt P28324-2 1-405); conditions: protein: recombinant; tags: N-terminal GST; dsDNA, one strand shown
T5 sequence: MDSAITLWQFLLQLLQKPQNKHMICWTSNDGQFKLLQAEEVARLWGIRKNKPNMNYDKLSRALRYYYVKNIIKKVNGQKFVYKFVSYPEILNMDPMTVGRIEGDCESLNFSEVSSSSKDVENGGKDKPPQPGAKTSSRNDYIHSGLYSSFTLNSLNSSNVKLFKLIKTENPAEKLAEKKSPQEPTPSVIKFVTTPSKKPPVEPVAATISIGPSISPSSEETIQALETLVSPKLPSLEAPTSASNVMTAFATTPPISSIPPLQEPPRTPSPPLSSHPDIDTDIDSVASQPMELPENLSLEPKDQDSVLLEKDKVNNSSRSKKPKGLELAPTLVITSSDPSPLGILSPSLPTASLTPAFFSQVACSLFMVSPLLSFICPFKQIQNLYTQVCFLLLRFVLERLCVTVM
How it was run: as §1

ETV2 = biological target: T6, ETV2 (Homo sapiens, UniProt O00321 1-342); conditions: protein: recombinant; tags: N-terminal GST; dsDNA, one strand shown
T6 sequence: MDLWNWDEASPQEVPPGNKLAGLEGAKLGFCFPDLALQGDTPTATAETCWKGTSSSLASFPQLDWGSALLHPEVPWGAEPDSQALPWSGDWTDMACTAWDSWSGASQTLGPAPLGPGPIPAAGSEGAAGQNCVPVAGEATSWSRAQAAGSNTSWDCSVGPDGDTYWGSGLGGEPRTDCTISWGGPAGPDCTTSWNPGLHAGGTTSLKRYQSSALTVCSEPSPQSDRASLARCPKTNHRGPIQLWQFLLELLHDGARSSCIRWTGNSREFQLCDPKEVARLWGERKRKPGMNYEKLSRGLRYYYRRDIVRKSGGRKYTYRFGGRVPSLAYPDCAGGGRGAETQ
How it was run: as §1

ETV3 = biological target: T7, ETV3 (Homo sapiens, UniProt P41162-2 1-143); conditions: protein: recombinant; tags: N-terminal GST; dsDNA, one strand shown
T7 sequence: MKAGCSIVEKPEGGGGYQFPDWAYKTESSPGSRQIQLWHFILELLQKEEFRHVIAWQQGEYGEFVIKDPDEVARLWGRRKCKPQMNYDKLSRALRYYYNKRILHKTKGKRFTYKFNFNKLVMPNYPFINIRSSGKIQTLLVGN
How it was run: as §1

ETV6 = ETV6 (Homo sapiens, UniProt P41212 1-452); conditions: protein: recombinant; tags: N-terminal GST; dsDNA, one strand shown
How it was run: as §1

Sequence of HSF1 (Q00613 whole entry): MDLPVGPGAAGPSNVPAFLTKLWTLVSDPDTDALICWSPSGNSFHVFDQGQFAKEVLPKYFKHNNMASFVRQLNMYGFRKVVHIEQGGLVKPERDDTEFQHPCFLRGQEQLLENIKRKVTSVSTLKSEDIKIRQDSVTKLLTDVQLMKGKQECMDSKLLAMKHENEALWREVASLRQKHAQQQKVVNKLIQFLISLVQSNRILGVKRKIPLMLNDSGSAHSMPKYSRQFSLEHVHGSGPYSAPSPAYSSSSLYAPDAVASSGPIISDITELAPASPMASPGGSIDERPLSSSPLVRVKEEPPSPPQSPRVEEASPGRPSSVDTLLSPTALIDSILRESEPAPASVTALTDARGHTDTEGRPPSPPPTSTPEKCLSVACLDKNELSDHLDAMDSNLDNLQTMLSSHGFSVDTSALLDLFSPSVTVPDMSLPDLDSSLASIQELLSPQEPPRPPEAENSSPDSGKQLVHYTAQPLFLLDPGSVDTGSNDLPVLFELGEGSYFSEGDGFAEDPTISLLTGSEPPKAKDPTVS
Sequence of ETV6 (P41212 whole entry): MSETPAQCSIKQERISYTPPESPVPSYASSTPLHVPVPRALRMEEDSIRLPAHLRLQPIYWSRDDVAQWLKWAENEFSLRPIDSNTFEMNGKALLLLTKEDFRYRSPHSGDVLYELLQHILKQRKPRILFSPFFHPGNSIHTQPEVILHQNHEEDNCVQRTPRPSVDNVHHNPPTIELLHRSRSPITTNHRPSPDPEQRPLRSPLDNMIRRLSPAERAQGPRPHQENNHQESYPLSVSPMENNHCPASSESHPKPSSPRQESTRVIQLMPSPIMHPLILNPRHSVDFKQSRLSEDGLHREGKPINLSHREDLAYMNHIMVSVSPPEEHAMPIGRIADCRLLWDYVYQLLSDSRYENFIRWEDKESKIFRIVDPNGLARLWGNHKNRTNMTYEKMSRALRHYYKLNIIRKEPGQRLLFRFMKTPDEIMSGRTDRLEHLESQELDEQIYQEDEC

Q: What does the source list for CATTGG?
A: binding signal (FLI1): 1.05 fold enrichment (6-mer frequency, TF over GST control); binding signal (GABPA): 1 fold enrichment (6-mer frequency, TF over GST control); binding signal (EHF): 1 fold enrichment (6-mer frequency, TF over GST control); binding signal (ERF): 1.05 fold enrichment (6-mer frequency, TF over GST control)

Q: TCGAGG was tested. Which binding signal (HSF1) did it give?
A: The binding signal was 1.04 fold enrichment (6-mer frequency, TF over GST control).

Q: GTGCGC was tested. Which binding signal (FLI1) did it give?
A: Its binding signal is 1.02 fold enrichment (6-mer frequency, TF over GST control).

Q: What about the binding signal (SPI1) of the same sequence?
A: Its binding signal is 1.02 fold enrichment (6-mer frequency, TF over GST control).

Q: And the binding signal (ELK4)?
A: The binding signal was 1.15 fold enrichment (6-mer frequency, TF over GST control).

Q: What about the binding signal (ETV2) of the same sequence?
A: Its binding signal is 1.02 fold enrichment (6-mer frequency, TF over GST control).

Q: And the binding signal (ETV3)?
A: The binding signal was 1.04 fold enrichment (6-mer frequency, TF over GST control).

Q: What about the binding signal (ETV6) of the same sequence?
A: The binding signal was 1.03 fold enrichment (6-mer frequency, TF over GST control).
